Results: PubChem BioAssay (NCI)
About 79,000 compounds went through this panel and 15% of them were active in at least one assay; those are over-represented in the sample as a whole. Active and inactive are the calls of the source. Rule as the data show it: active = growth inhibition above about 70%; inactive = the rest.

Assays:
[1] = NCI Yeast Anticancer Drug Screen. Data for the rad52 strain (AID 147);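 also: 0% = growth of vehicle-treated control cultures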; settings: S. cerevisiae rad52 mutant growth inhibition, hits give high values
Summary of the method: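 Compounds are applied to a genetically defined yeast strain lacking normal DNA damage repair, and inhibition of growth is expressed relative to cultures given vehicle only.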

[2] = NCI Yeast Anticancer Drug Screen. Data for the wt1 strain (AID 149);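 also: 0% = growth of vehicle-treated wt1 cultures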; settings: S. cerevisiae wt1 strain (SPY 50644) growth inhibition, hits give high values
Summary of the method: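 Vehicle-normalised growth inhibition; strain wt1; compound exposure.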

[3] = NCI Yeast Anticancer Drug Screen. Data for the rad50EPP+ strain (AID 151);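 also: 0% = growth of vehicle-treated control cultures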; settings: S. cerevisiae rad50 mutant strain, hits give high values
Summary of the method: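 Compounds were applied to the rad50EPP+ yeast strain, which bears a defined DNA repair alteration, and growth inhibition was determined relative to vehicle-treated cultures.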

[4] = NCI Yeast Anticancer Drug Screen. Data for the mgt1 strain (AID 153); settings: S. cerevisiae mgt1 mutant growth inhibition, hits give high values
Summary of the method: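 Strain: mgt1 yeast, one of a set carrying defined DNA damage repair or cell cycle control alterations. Compound-treated growth compared with vehicle.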

[5] = NCI Yeast Anticancer Drug Screen. Data for the rad50 strain (AID 155);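 also: 0% = growth of vehicle-only cultures of the same strain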; settings: S. cerevisiae rad50 strain growth inhibition, hits give high values
Summary of the method: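 A DNA repair-deficient yeast mutant serves as the test organism; compound-induced growth inhibition is calculated against vehicle-treated cells.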

[6] = NCI Yeast Anticancer Drug Screen. Data for the mec2-1 strain (AID 157); settings: S. cerevisiae mec2-1 strain, hits give high values
Summary of the method: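 Strain: mec2-1 (DNA repair/cell cycle alteration). Compound exposure, then growth measured; inhibition expressed relative to vehicle.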

[7] = NCI Yeast Anticancer Drug Screen. Data for the rad14 strain (AID 159);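 also: 0% = growth of vehicle-treated control cultures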; settings: S. cerevisiae rad14 strain growth inhibition, hits give high values
Summary of the method: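 Vehicle-treated cultures served as the baseline for growth inhibition of a DNA repair-mutant yeast strain exposed to each compound.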

[8] = NCI Yeast Anticancer Drug Screen. Data for the sgs1 mgt1 strain (AID 161);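 also: 0% = growth of cultures given vehicle only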; settings: S. cerevisiae sgs1 mgt1 strain, hits give high values
Summary of the method: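 Read-out: growth inhibition vs vehicle controls. Cells: mutant yeast strain deficient in DNA damage repair.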

[9] = NCI Yeast Anticancer Drug Screen. Data for the CLN2oe strain (AID 163);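 also: 0% = growth of vehicle-only control cultures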; settings: S. cerevisiae CLN2oe strain, hits give high values
Summary of the method: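 Growth of a genetically modified yeast strain is measured after compound exposure and compared with cultures given vehicle alone.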

[10] = NCI Yeast Anticancer Drug Screen. Data for the cln2 rad14 strain (AID 165);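 also: 0% = growth equal to vehicle treated cultures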; settings: S. cerevisiae cln2 rad14 strain, hits give high values
Summary of the method: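 Compounds are applied to the cln2 rad14 yeast strain, and growth is then compared with that of vehicle-treated cultures to give inhibition.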

[11] = NCI Yeast Anticancer Drug Screen. Data for the bub3 strain (AID 167); settings: S. cerevisiae bub3 mutant strain, hits give high values
Summary of the method: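 Inhibition values come from growth of compound-treated mutant yeast normalised to vehicle-treated controls.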

[12] = NCI Yeast Anticancer Drug Screen. Data for the wt2 strain (AID 169);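 also: 0% = growth of vehicle-treated yeast cultures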; settings: S. cerevisiae wt2 strain growth inhibition, hits give high values
Summary of the method: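 This strain belongs to a panel of yeast strains with defined genetic alterations in DNA damage repair or cell cycle control. Compounds are applied, and growth inhibition is measured against vehicle-treated cultures.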

[13] = NCI Yeast Anticancer Drug Screen. Data for the mlh1 strain (AID 171);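 also: 0% = growth of vehicle-treated control cultures of the same strain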; settings: S. cerevisiae mlh1 strain growth inhibition, hits give high values
Summary of the method: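 Growth of the mutant yeast strain after compound exposure, expressed as inhibition relative to vehicle-only controls.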

[14] = NCI Yeast Anticancer Drug Screen. Data for the sgs1 strain (AID 173);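 also: 0% = growth of vehicle-only control cultures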; settings: S. cerevisiae sgs1 mutant, hits give high values
Summary of the method: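 Growth of a yeast strain bearing a defined genetic alteration is measured after compound treatment. Inhibition is expressed relative to vehicle-only controls.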

[15] = NCI Yeast Anticancer Drug Screen. Data for the mlh1 rad18 strain (AID 175); settings: S. cerevisiae mlh1 rad18 strain growth inhibition, hits give high values
Summary of the method: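 Read-out is yeast growth inhibition, calculated against vehicle-only controls. The compound was applied to a strain engineered with DNA damage repair alterations.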

[16] = NCI Yeast Anticancer Drug Screen. Data for the rad18 strain (AID 177); settings: S. cerevisiae rad18 mutant growth inhibition, hits give high values
Summary of the method: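 Growth of the mutant yeast strain after compound exposure, normalised to vehicle-only cultures.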

[17] = at 5.0 µM (retest, dose inferred, filed as 0.5)
[18] = at 50.0 µM (retest, dose inferred, filed as 5.0)

Measured: growth inhibition

O=C(Cc1csc2[n+]1C(=O)/C(=C/c1ccc(Cl)cc1)S2)Nc1ccccc1
active: [1]; at 100.0 µM 87% | [3]; at 100.0 µM 75% | [4]; at 100.0 µM 87% | [5]; [18] 98% | [5]; at 50.0 µM 98.5% | [5]; at 100.0 µM 78% | [6]; [18] 99% | [6]; at 50.0 µM 98.8% | [8]; [18] 96% | [8]; at 50.0 µM 98.9% | [10]; [18] 98% | [10]; at 50.0 µM 98.5% | [11]; [17] 97% | [11]; [18] 99% | [11]; at 50.0 µM 98.8% | [12]; at 100.0 µM 82% | [13]; at 100.0 µM 75% | [14]; at 33.0 µM 72% | [14]; at 100.0 µM 89% | [15]; [18] 98% | [15]; at 50.0 µM 98.3%
inactive: [1]; at 1.2 µM 15% | [1]; at 3.7 µM 4% | [1]; at 11.0 µM 20% | [1]; at 33.0 µM 49% | [2]; at 1.2 µM -84% | [2]; at 3.7 µM -1% | [2]; at 11.0 µM 0% | [2]; at 33.0 µM 16% | [2]; at 100.0 µM 60% | [3]; at 1.2 µM 2% | [3]; at 3.7 µM 8% | [3]; at 11.0 µM 34% | [3]; at 33.0 µM 65% | [4]; at 1.2 µM -1% | [4]; at 3.7 µM 1% | [4]; at 11.0 µM 7% | [4]; at 33.0 µM 54% | [5]; at 1.2 µM -2% | [5]; at 3.7 µM 1% | [5]; [17] 24% | [5]; at 11.0 µM 9% | [5]; at 33.0 µM 43% | [6]; at 1.2 µM -3% | [6]; at 3.7 µM 5% | [6]; [17] 25% | [6]; at 11.0 µM 13% | [6]; at 33.0 µM 39% | [6]; at 100.0 µM 62% | [7]; at 1.2 µM 0% | [7]; at 3.7 µM 4% | [7]; at 11.0 µM 10% | [7]; at 33.0 µM 33% | [7]; at 100.0 µM 69% | [8]; [17] 2% | [9]; at 1.2 µM -6% | [9]; at 3.7 µM -14% | [9]; at 11.0 µM -12% | [9]; at 33.0 µM 8% | [9]; at 100.0 µM 47% | [10]; [17] 42% | [11]; at 1.2 µM -8% | [11]; at 3.7 µM -8% | [11]; at 11.0 µM -7% | [11]; at 33.0 µM 11% | [11]; at 100.0 µM 12% | [12]; at 1.2 µM -3% | [12]; at 3.7 µM -3% | [12]; at 11.0 µM 7% | [12]; at 33.0 µM 60% | [13]; at 1.2 µM -1% | [13]; at 3.7 µM 1% | [13]; at 11.0 µM 8% | [13]; at 33.0 µM 52% | [14]; at 1.2 µM 2% | [14]; at 3.7 µM 11% | [14]; at 11.0 µM 32% | [15]; [17] 20% | [16]; at 1.2 µM 0% | [16]; at 3.7 µM 5% | [16]; at 11.0 µM 21% | [16]; at 33.0 µM 56% | [16]; at 100.0 µM 69%

O=C(N=Nc1cc(Cl)ccc1Cl)NNc1cc(Cl)ccc1Cl
active: [5]; [18] 76% | [5]; at 50.0 µM 74.4% | [6]; [18] 79% | [6]; at 50.0 µM 78.1% | [8]; [18] 73% | [10]; [18] 82% | [10]; at 50.0 µM 71.8% | [11]; [18] 81% | [15]; [18] 86%
inactive: [1]; at 1.2 µM -2% | [1]; at 3.7 µM -4% | [1]; at 11.0 µM -3% | [1]; at 33.0 µM -2% | [1]; at 100.0 µM 2% | [2]; at 1.2 µM -2% | [2]; at 3.7 µM 0% | [2]; at 11.0 µM -1% | [2]; at 33.0 µM 0% | [2]; at 100.0 µM 4% | [3]; at 1.2 µM -1% | [3]; at 3.7 µM -3% | [3]; at 11.0 µM -1% | [3]; at 33.0 µM -3% | [3]; at 100.0 µM 4% | [4]; at 1.2 µM -3% | [4]; at 3.7 µM -4% | [4]; at 11.0 µM 17% | [4]; at 33.0 µM -12% | [4]; at 100.0 µM 2% | [5]; at 1.2 µM -2% | [5]; at 3.7 µM -2% | [5]; [17] -2% | [5]; at 11.0 µM -23% | [5]; at 33.0 µM -1% | [5]; at 100.0 µM 3% | [6]; at 1.2 µM -1% | [6]; at 3.7 µM 0% | [6]; [17] 19% | [6]; at 11.0 µM 3% | [6]; at 33.0 µM -1% | [6]; at 100.0 µM 4% | [7]; at 1.2 µM -3% | [7]; at 3.7 µM -4% | [7]; at 11.0 µM -5% | [7]; at 33.0 µM 2% | [7]; at 100.0 µM 3% | [8]; [17] 3% | [8]; at 50.0 µM 66.5% | [9]; at 1.2 µM 0% | [9]; at 3.7 µM -7% | [9]; at 11.0 µM 0% | [9]; at 33.0 µM 0% | [9]; at 100.0 µM 9% | [10]; [17] 39% | [11]; at 1.2 µM -1% | [11]; at 3.7 µM 2% | [11]; [17] -30% | [11]; at 11.0 µM 3% | [11]; at 33.0 µM -7% | [11]; at 50.0 µM 60.1% | [11]; at 100.0 µM -6% | [12]; at 1.2 µM -1% | [12]; at 3.7 µM -3% | [12]; at 11.0 µM -2% | [12]; at 33.0 µM -1% | [12]; at 100.0 µM 2% | [13]; at 1.2 µM -1% | [13]; at 3.7 µM -5% | [13]; at 11.0 µM -3% | [13]; at 33.0 µM -1% | [13]; at 100.0 µM 1% | [14]; at 1.2 µM -2% | [14]; at 3.7 µM -1% | [14]; at 11.0 µM -1% | [14]; at 33.0 µM -1% | [14]; at 100.0 µM 1% | [15]; [17] 5% | [15]; at 50.0 µM 68.9% | [16]; at 1.2 µM -4% | [16]; at 3.7 µM -3% | [16]; at 11.0 µM -6% | [16]; at 33.0 µM -21% | [16]; at 100.0 µM 3%

CCCCCCCCCCCCCCCCCCN(C)CC(COP(=O)([O-])OCC[N+](C)(C)C)OC (stereo unspecified)
active: [1]; at 11.0 µM 97% | [1]; at 33.0 µM 98% | [1]; at 100.0 µM 98% | [2]; at 11.0 µM 97% | [2]; at 33.0 µM 99% | [2]; at 100.0 µM 99% | [3]; at 11.0 µM 98% | [3]; at 33.0 µM 98% | [3]; at 100.0 µM 98% | [4]; at 11.0 µM 97% | [4]; at 33.0 µM 99% | [4]; at 100.0 µM 98% | [5]; at 11.0 µM 98% | [5]; at 33.0 µM 98% | [5]; [18] 98% | [5]; at 50.0 µM 88.2% | [5]; at 100.0 µM 98%
inactive: [1]; at 1.2 µM -14% | [1]; at 3.7 µM -24% | [2]; at 1.2 µM 0% | [2]; at 3.7 µM -2% | [3]; at 1.2 µM -4% | [3]; at 3.7 µM 43% | [4]; at 1.2 µM 21% | [4]; at 3.7 µM 32% | [5]; at 1.2 µM 8% | [5]; at 3.7 µM 18% | [5]; [17] 17% | [6]; at 1.2 µM 13% | [6]; at 3.7 µM 18%
